Assay results published in the supplement of paper PMC9694430.

How the values were obtained:
Assay in all cases: thermal shift delta Tm vs DMSO control; higher = stronger stabilization (binding)
Conditions in all cases: 12.5 µM; protein concentration 2 µM
LOC_OS02G45750-cb003 = test system: LOC_OS02G45750-cb003
In short: (§1)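 Rice kinase domain constructs, made in E. coli and purified, were placed in 96-well plates at 2 μM in 19.5 μl of 100 mM potassium phosphate pH 7.5, 150 mM NaCl, 10% glycerol and 5 × SYPRO Orange, with compound in DMSO. A temperature ramp from 25°C to 95°C at 0.05°C/s was used for differential scanning fluorimetry. The melting temperature shift is a triplicate mean compared with DMSO-only protein, derived from Boltzmann fits.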

LOC_OS02G54510-cb004 = test system: LOC_OS02G54510-cb004
In short: as §1

LOC_OS03G04050-cb001 = test system: LOC_OS03G04050-cb001
In short: as §1

LOC_OS03G12390-cb001 = test system: LOC_OS03G12390-cb001
In short: as §1

LOC_OS03G27990-cb004 = test system: LOC_OS03G27990-cb004
In short: as §1

LOC_OS03G50450-cb001 = test system: LOC_OS03G50450-cb001
In short: as §1

LOC_OS03G50810-cb003 = test system: LOC_OS03G50810-cb003
In short: as §1

LOC_OS04G35114-cb001 = test system: LOC_OS04G35114-cb001
In short: as §1

LOC_OS04G38480-cb003 = test system: T1, LOC_OS04G38480-cb003
T1 sequence (whole entry): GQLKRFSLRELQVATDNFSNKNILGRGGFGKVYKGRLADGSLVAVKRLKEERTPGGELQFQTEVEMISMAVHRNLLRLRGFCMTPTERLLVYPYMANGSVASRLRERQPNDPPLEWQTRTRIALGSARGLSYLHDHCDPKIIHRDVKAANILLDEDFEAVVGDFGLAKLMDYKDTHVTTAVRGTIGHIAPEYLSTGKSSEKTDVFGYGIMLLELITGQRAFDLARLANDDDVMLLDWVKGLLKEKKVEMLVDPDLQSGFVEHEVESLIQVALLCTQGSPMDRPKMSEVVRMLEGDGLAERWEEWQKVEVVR
In short: as §1

LOC_OS04G41100-cb001 = test system: T2, LOC_OS04G41100-cb001
T2 sequence (whole entry): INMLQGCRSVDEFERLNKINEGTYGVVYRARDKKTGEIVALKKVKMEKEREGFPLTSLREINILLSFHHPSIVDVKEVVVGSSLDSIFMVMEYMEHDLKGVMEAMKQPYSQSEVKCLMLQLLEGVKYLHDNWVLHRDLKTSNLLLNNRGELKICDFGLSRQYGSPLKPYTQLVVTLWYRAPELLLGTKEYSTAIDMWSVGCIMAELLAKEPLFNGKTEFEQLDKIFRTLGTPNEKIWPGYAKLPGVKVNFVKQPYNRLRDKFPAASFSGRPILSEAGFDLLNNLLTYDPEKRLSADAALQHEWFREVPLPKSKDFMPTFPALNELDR
In short: as §1
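Note: purified Escherichia coli-expressed rice kinase domain construct.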

| Structure (SMILES) | thermal shift delta Tm (LOC_OS02G45750-cb003) | thermal shift delta Tm (LOC_OS02G54510-cb004) | thermal shift delta Tm (LOC_OS03G04050-cb001) | thermal shift delta Tm (LOC_OS03G12390-cb001) | thermal shift delta Tm (LOC_OS03G27990-cb004) | thermal shift delta Tm (LOC_OS03G50450-cb001) | thermal shift delta Tm (LOC_OS03G50810-cb003) | thermal shift delta Tm (LOC_OS04G35114-cb001) | thermal shift delta Tm (LOC_OS04G38480-cb003) | thermal shift delta Tm (LOC_OS04G41100-cb001) |
| --- | --- | --- | --- | --- | --- | --- | --- | --- | --- | --- |
| CO[C@H]1CC[C@H](N2C(=O)CNc3ncc(-c4ccc(C(C)(C)O)nc4)nc32)CC1 | 0.31 °C | -0.17 °C | 0.09 °C | -0.22 °C | -0.29 °C | 0.22 °C | 0.18 °C | -0.71 °C | 1.62 °C | 0.08 °C |
| Nc1nc(Nc2ccc(S(N)(=O)=O)cc2)nn1C(=O)c1c(F)cccc1F | 9.34 °C | 2.82 °C | -0.19 °C | 9.07 °C | 3.59 °C | 0.97 °C | 3.42 °C | 4.58 °C | 2.97 °C | 2.3 °C |
| CC(C)n1nc(-c2cc3cc(O)ccc3[nH]2)c2c(N)ncnc21 [Torkinib (PP242)] | 1.42 °C | 0.85 °C | 0.29 °C | 2.95 °C | 0.64 °C | 0.48 °C | 0.71 °C | 5.09 °C | 1.25 °C | 0.2 °C |
| Cc1cc(Nc2ncnc3ccc(-c4ccc(CNCCS(C)(=O)=O)o4)cc23)ccc1Oc1ccn2ncnc2c1 [HER2-Inhibitor-1] | 2.59 °C | 0.24 °C | 0.79 °C | 0.49 °C | 0.37 °C | 0.76 °C | 1.21 °C | 4.39 °C | 1.57 °C | 0.72 °C |
| COc1ccc(Oc2cc(NCCC(F)(F)F)c3ncc(-c4ccc(C(=O)NC5CC5)c(C)c4)n3n2)c(F)c1F | 0.77 °C | 0.01 °C | 0.48 °C | 0.31 °C | 0.55 °C | 0.46 °C | 1.7 °C | 1.1 °C | 1.64 °C | 0.4 °C |
| CN(C)Cc1cccc(N/C(=C2\C(=O)Nc3cc(C(N)=O)ccc32)c2ccccc2)c1 | 1.35 °C | 0.37 °C | 0.38 °C | 3.49 °C | 3.05 °C | 0.35 °C | 1.47 °C | 3.48 °C | 0.38 °C | 0.47 °C |
| CN(C)S(=O)(=O)c1ccc2c(c1)/C(=C/c1cc3c([nH]1)CCCC3)C(=O)N2 | 0 °C | 1.15 °C | 0.65 °C | 0.26 °C | 0.61 °C | 0.97 °C | 0 °C | 0 °C | 6.35 °C | 0.43 °C |
| O=C(/C=C/c1ccc2ccccc2n1)c1ccncc1 | 4.53 °C | -0.52 °C | 0.27 °C | -1.09 °C | 0.7 °C | 0.7 °C | 0.37 °C | 4.4 °C | 4.06 °C | 2.67 °C |
| O=c1c(-c2ccc(O)cc2)coc2cc(O)cc(O)c12 [Genistein] | -0.47 °C | -0.37 °C | -0.01 °C | 1.8 °C | 0.92 °C | 0.14 °C | 0.36 °C | -1.3 °C | -1.76 °C | -0.75 °C |
| O=C(O)c1ccc(-c2c[nH]c3ncc(-c4ccccc4)cc23)cc1C1CCCC1 | 1.28 °C | 0.31 °C | 0.69 °C | 0.39 °C | 0.6 °C | 1.12 °C | 0.8 °C | 2.01 °C | 4.2 °C | 0.44 °C |
| O=C1NC(=O)C(c2ccccc2[N+](=O)[O-])=C1Nc1ccc(O)c(Cl)c1 | 1.34 °C | 0.07 °C | 0.14 °C | 2.25 °C | 0.15 °C | -0.05 °C | 0.88 °C | 1.02 °C | 2.72 °C | 0.23 °C |
| CC(C)(CO)n1cc(C(=O)c2cncc(NC(=O)Cc3ccc(Cl)cn3)c2)c2cnc(N)nc21 | 1.08 °C | 0.19 °C | 0.46 °C | 0.3 °C | 0.39 °C | 0.47 °C | 0.51 °C | 0.51 °C | 1.37 °C | 0.41 °C |
| C=CC(=O)Nc1cccc(Nc2nc(Nc3ccc(OCCOC)cc3)ncc2F)c1 | 0 °C | 1.8 °C | 1.14 °C | 6.16 °C | 1.06 °C | 3.26 °C | 3.81 °C | 3.89 °C | 3.75 °C | 1 °C |
| Cc1ccc(NC(=O)c2ccc(CN3CC[C@H](N(C)C)C3)c(C(F)(F)F)c2)cc1Nc1nccc(-c2cncnc2)n1 [Bafetinib (INNO-406)] | 0.37 °C | 3.32 °C | 0.29 °C | 0.16 °C | 0.43 °C | 0.25 °C | 0.34 °C | 0.18 °C | 0.66 °C | 0.35 °C |
| N#Cc1ccc(-c2c(-c3ncn[nH]3)sc(N3CCOCC3)c2C#N)c(F)c1 | 1.03 °C | 0.27 °C | 0.35 °C | 0.25 °C | 0.22 °C | 0 °C | 0.37 °C | 0.45 °C | 1.64 °C | 0.49 °C |
| C[C@]1(O)C[C@@H](c2nc(-c3ccc4ccc(-c5ccccc5)nc4c3)c3c(N)nccn32)C1 [Linsitinib (OSI-906)] | 0.76 °C | 0.75 °C | 0.57 °C | 0.37 °C | 0.12 °C | 0.28 °C | 0.6 °C | 3.89 °C | 1.28 °C | 0.85 °C |
| CO[C@@H](C)Cn1c(=O)n(C)c2cnc3ccc(-c4cncc(C(C)(C)O)c4)cc3c21 | 1.57 °C | 0.18 °C | 0.72 °C | 0.09 °C | 0.68 °C | 0.89 °C | 0.67 °C | 3.42 °C | 1.29 °C | 0.38 °C |
| Cc1ncc(CCCN(C)C)cc1Nc1ncc2c(n1)-c1ccc(C(F)(F)F)cc1NC(=S)C2 | 1.25 °C | 0.09 °C | 0.4 °C | 3.03 °C | 0.91 °C | 0.13 °C | 0.62 °C | 0.02 °C | 0.51 °C | 0.47 °C |
| COc1ccc(-c2ccc3c(N4CCOCC4)nc(N4C[C@@H](C)O[C@@H](C)C4)nc3n2)cc1CO | 0.16 °C | -0.13 °C | -0.03 °C | 0.03 °C | 0.02 °C | -0.08 °C | -0.07 °C | 0.21 °C | 0.34 °C | 0.27 °C |
| CCN(CC)CCNC(=O)c1c(C)[nH]c(/C=C2\C(=O)Nc3ccc(F)cc32)c1C [Sunitinib] | 0 °C | 0.62 °C | 0.04 °C | 7.93 °C | 7.62 °C | 3.43 °C | 7.56 °C | 11 °C | 3.55 °C | 0.46 °C |
